Data: PubChem BioAssay
Activity calls are given as the source filed them. Unless noted, how the calls were made is not given here.

Experiments:
[1] = test system: Wnt5a (protein binding on small-molecule microarray); experiment: Wnt5a binders on small-molecule microarray, primary screen, biophysical, 635/667 nm fluorescence (AID 1142); conditions: 635 nm fluorescence, higher = more signal;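 further: fluorescence read at 667 nm with signal to noise per printed feature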
[2] = cell viability in Huh7 cells, primary screen, cytotoxicity control for HCV replication inhibitor project, CellTiter-Glo luminescence, basal, 48 h (AID 1143); conditions: Huh7 HCV replicon, higher = more signal, called active from +8 up or from −8 down;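 further: Huh7 hepatoma cells carrying a hepatitis C replication reporter with no stimulus; test concentration not given here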
[3] = P. aeruginosa biofilm formation inhibitors, primary screen, PAO1 strain, BacTiter-Glo luminescence, LB-PBS (AID 1144); conditions: 12 h, higher = more signal
[4] = CREB reporter modulators without forskolin, primary screen, cell-based, PC12, CRE-LacZ reporter, unstimulated (AID 1145); conditions: no forskolin, luminescence, 4.5 h, higher = more signal, called active from +8 up or from −8 down
[5] = CREB reporter modulators under forskolin, primary screen, cell-based, PC12, CRE-LacZ reporter, forskolin-stimulated (AID 1146); conditions: luminescence, 4.5 h, higher = more signal, called active from +8 up or from −8 down;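 further: PC12 cells with 6xCRE LacZ reporter stimulated by forskolin 10 µM; beta-galactosidase reporter signal reflecting CREB driven transcription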
[6] = biological target: Streptavidin (Streptomyces avidinii) (UniProt P22629); experiment: streptavidin binders on small-molecule microarray, primary screen, artefact control for SMM compound annotation, biophysical, 635/667 nm fluorescence (AID 1147); conditions: streptavidin binding, higher = more signal;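 further: signal reflects streptavidin binding to arrayed compounds as a control protein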
[7] = small-molecule binders of probe aInhba, primary screen, biochemical, small-molecule microarray, 635/667 nm fluorescence (AID 1148); conditions: higher = more signal;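 further: score merges 667nm spot fluorescence with signal-to-noise for antibody binding to printed compounds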
[8] = biological target: Torsin-1A (Homo sapiens) (UniProt O14656); experiment: torsin A binders from cell lysate, primary screen, small-molecule microarray, wild-type, 635/667 nm (AID 1149); conditions: COS7 hTOR1A-WT lysate, 635 nm fluorescence, higher = more signal
[9] = biological target: Torsin-1A (Homo sapiens) (UniProt O14656); experiment: small-molecule binders of mutant TOR1A in lysate, primary screen, cell lysate, small-molecule microarray, COS7 lysate, 635/667 nm fluorescence (AID 1150); conditions: COS7 hTOR1A mutant lysate, 635 nm fluorescence, higher = more signal;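 further: score pools 667 nm emission and signal to noise measuring lysate protein binding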
[10] = test system: Sonic hedgehog protein (Shh); experiment: small-molecule binders of Shh protein, primary screen, biochemical, small-molecule microarray, 635/667 nm fluorescence (AID 1151); conditions: small-molecule microarray binding, 635 nm fluorescence; higher = more signal;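 further: Shh protein binding to compounds spotted on small-molecule microarray slides; score combines spot fluorescence intensity with signal-to-noise across triplicate slides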
[11] = E. coli DRC41 culture turbidity changes, primary screen, E. coli filamentation inducer project, strain DRC41, OD650, 48 h (AID 1152);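 further: E. coli MC1000 strain DRC41 lacking acrAB efflux pump and sulA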; conditions: E. coli DRC41 (acrAB sulA), higher = more signal, called active from +8 up or from −8 down
[12] = small-molecule binders of probe aLefty1, primary screen, biochemical, small-molecule microarray, 635/667 nm fluorescence (AID 1153); conditions: higher = more signal;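 further: score merges spot fluorescence with signal-to-noise ratio from the scanned slide images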
[13] = PSAC antagonists in infected red cells, primary screen, cell-based, P. falciparum Indochina, OD700, 1 h (AID 1154); conditions: P. falciparum Indochina infected RBC osmotic lysis, higher = more signal, called active from +8 up or from −8 down
[14] = PSAC antagonists in infected red cells, primary screen, cell-based, P. falciparum Indochina, OD700, 2 h (AID 1155);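 further: lysis reports solute entry through the parasite surface anion channel PSAC; channel blockers reduce lysis of infected cells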; conditions: P. falciparum Indochina infected erythrocytes, osmotic lysis OD700; higher = more signal, called active from +8 up or from −8 down
[15] = osmotic lysis modulators in infected erythrocytes, primary screen, PSAC antagonist project, cell-based, P. falciparum Indochina, OD700, 3 h (AID 1156); conditions: higher = more signal, called active from +8 up or from −8 down
[16] = PSAC antagonists in infected red cells, primary screen, cell-based, P. falciparum Indochina, OD700, 18 h (AID 1157); conditions: P. falciparum Indochina infected erythrocytes, osmotic lysis OD700, 18 h; higher = more signal, called active from +8 up or from −8 down
[17] = modulators of S6 phosphorylation in cells, primary screen, cell-based, A549, cytoblot, luminescence, serum-stimulated (AID 1158); conditions: A549 phospho-S6 cytoblot, 5 h, higher = more signal;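 further: serum-stimulated A549 lung adenocarcinoma cells; signal is phosphorylated S6 detected by cytoblot immunostaining with HRP secondary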
[18] = biological target: NADPH oxidase 2 (Homo sapiens) (UniProt P04839); experiment: NOX2-dependent H2O2 signal modulators, primary screen, NOX inhibitor project, cell-based, HEK293-NOX2, PMA-stimulated, Amplex Red fluorescence (AID 1159); conditions: 45 min, higher = more signal, called active from +8 up or from −8 down; further: test concentration not given here
[19] = biological target: NADPH oxidase 4 (Homo sapiens) (UniProt Q9NPH5); experiment: NOX4-dependent H2O2 signal modulators, primary screen, NOX inhibitor project, cell-based, HEK293-NOX4, tetracycline-induced, Amplex Red fluorescence (AID 1160); conditions: 45 min, higher = more signal, called active from +8 up or from −8 down
[20] = biological target: NADPH oxidase 5 (Homo sapiens) (UniProt Q96PH1); experiment: NOX5-dependent H2O2 signal modulators, primary screen, NOX inhibitor project, cell-based, HEK293-NOX5, Amplex Red fluorescence (AID 1161); conditions: HEK293-NOX5, ionomycin, 45 min, higher = more signal
Sequence of NADPH oxidase 5 (Homo sapiens) (Q96PH1 whole entry, looked up): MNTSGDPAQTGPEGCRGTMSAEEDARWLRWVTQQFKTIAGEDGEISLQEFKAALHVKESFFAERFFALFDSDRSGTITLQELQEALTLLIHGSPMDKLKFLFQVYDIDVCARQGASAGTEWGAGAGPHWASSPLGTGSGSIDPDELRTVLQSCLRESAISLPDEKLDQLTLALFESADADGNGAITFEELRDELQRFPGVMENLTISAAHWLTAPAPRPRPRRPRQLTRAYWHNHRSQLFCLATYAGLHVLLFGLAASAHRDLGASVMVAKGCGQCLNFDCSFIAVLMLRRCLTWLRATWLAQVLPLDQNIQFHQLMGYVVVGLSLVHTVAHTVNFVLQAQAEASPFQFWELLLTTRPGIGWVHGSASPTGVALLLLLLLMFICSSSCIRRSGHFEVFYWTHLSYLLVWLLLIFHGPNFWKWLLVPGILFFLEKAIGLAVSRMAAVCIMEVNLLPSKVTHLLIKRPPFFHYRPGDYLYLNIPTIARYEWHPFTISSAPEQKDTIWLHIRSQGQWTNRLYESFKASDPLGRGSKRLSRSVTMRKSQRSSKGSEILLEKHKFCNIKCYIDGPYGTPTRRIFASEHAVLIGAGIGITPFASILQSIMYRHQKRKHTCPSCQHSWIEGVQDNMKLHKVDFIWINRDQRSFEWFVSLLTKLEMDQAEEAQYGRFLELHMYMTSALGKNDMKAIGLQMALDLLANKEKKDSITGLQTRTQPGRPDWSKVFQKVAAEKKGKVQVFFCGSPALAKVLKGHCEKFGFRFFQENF

Sequence of NADPH oxidase 2 (Homo sapiens) (P04839 whole entry, looked up): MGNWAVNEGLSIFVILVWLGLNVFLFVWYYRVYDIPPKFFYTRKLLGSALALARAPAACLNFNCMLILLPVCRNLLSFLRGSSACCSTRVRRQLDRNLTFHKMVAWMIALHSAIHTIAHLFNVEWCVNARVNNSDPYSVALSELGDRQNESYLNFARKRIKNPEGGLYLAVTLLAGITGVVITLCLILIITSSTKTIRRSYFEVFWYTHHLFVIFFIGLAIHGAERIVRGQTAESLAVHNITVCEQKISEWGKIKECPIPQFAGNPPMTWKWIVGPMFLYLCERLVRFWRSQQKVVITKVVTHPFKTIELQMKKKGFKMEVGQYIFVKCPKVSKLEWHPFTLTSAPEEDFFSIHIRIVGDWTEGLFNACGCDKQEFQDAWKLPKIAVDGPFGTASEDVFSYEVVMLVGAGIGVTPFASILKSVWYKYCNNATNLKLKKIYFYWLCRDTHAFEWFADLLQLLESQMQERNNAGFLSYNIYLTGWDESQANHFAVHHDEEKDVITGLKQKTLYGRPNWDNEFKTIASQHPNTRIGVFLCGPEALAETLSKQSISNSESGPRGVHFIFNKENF
Sequence of NADPH oxidase 4 (Homo sapiens) (Q9NPH5 whole entry, looked up): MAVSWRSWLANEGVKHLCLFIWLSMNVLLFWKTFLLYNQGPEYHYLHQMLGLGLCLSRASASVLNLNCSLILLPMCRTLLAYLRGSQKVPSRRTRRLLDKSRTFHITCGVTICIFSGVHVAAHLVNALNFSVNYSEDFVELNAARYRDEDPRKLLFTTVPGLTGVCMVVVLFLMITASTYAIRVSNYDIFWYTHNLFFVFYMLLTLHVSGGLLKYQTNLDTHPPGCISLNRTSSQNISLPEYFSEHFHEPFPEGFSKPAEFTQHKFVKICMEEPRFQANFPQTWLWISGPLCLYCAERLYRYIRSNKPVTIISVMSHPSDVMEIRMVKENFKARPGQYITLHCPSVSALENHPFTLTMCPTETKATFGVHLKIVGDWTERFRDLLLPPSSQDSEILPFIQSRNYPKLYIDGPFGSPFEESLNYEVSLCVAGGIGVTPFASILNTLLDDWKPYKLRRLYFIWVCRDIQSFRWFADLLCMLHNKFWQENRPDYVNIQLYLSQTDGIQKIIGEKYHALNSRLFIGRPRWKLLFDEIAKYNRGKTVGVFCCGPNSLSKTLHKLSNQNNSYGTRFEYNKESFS
Sequence of Streptavidin (Streptomyces avidinii) (P22629 whole entry, looked up): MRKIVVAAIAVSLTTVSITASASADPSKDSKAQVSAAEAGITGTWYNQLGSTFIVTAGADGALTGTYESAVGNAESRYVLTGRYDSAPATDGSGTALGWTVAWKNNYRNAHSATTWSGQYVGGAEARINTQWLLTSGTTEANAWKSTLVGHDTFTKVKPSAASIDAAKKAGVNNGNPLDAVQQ
Sequence of Torsin-1A (Homo sapiens) (O14656 whole entry, looked up): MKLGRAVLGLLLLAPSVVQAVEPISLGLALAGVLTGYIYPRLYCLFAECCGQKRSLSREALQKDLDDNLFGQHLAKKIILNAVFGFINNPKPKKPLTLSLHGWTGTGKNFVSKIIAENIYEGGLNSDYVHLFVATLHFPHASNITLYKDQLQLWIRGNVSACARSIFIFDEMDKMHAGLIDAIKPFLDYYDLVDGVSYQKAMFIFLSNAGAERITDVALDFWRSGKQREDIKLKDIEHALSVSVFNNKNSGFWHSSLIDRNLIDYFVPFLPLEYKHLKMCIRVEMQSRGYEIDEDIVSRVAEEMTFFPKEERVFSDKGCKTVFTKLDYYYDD

Row | Compound | composite z-score [1] | z-score [2] | z-score [3] | z-score [4] | z-score [5] | composite z-score [6] | composite z-score [7] | composite z-score [8] | composite z-score [9] | composite z-score [10] | z-score [11] | composite z-score [12] | z-score [13] | z-score [14] | z-score [15] | z-score [16] | z-score [17] | z-score [18] | z-score [19] | z-score [20]
1 | Cc1ccc(S(=O)(=O)N2[C@@H](c3ccccc3)C(C(=O)O)=CC[C@H]2c2ccccc2)cc1 | 0.105 | -0.498 (inactive) | 0.0815 (inactive) | 0.0707 (inactive) | -0.303 (inactive) | 0.263 | 0.0631 | 0.195 | -0.0024 | -0.497 | -1.57 (inactive) | -0.0501 | 0.432 (inactive) | 0.798 (inactive) | 0.605 (inactive) | 0.83 (inactive) | -0.259 | -0.127 (inactive) | -0.375 (inactive) | -2.32
2 | Cc1cc(C)c(C(O)C2C=CC3C(=O)N(C)C(=O)C3N2N2CCCCC2)c(C)c1 (stereo not given) | 0.423 | 1.09 (inactive) | -0.276 (inactive) | -0.14 (inactive) | 0.56 (inactive) | 1.4 | 0.233 | 0.0592 | 0.251 | 0.375 | -1.06 (inactive) | 0.554 | -0.245 (inactive) | 0.827 (inactive) | -0.285 (inactive) | 1.12 (inactive) | -1.01 | -0.669 (inactive) | 0.167 (inactive) | -1.23
3 | COc1ccc([Si](C)(C)[C@@H]2[C@@H](CC(=O)N(CCO)Cc3ccccc3)O[C@]3(C(=O)N(Cc4cccc(N5CCC5=O)c4)c4ccccc43)[C@H]2C)cc1 | 0.0348 | -5.72 (inactive) | 0.765 (inactive) | 0.236 (inactive) | 0.398 (inactive) | -0.287 | 0.0301 | 0.0525 | -0.009 | 1.81 | 0.557 (inactive) | 0.122 | 3.67 (inactive) | 1.49 (inactive) | 0.0319 (inactive) | 1.19 (inactive) | 1.61 | 1.34 (inactive) | 1.48 (inactive) | 3.23
4 | COc1ccc(-c2cc3c(c(-c4ccccc4)n2)[Si](C(C)C)(C(C)C)O[C@H]3c2ccccc2)cn1 | 0.436 | 0.0834 (inactive) | 0.0798 (inactive) | 0.0035 (inactive) | 0.411 (inactive) | -0.207 | -0.0403 | 0.363 | -0.0308 | 0.82 | -1.27 (inactive) | -0.147 | 1.71 (inactive) | 0.489 (inactive) | -0.479 (inactive) | -0.183 (inactive) | -0.442 | 0.601 (inactive) | 0.451 (inactive) | 0.929
5 | COCCOC(=O)N1C(=O)[C@@]2(c3cc(C#CC4=CCCCC4)ccc31)[C@H](C(=O)NC[C@H](O)c1ccccc1)[C@H]1C(=O)O[C@H](c3ccccc3)[C@H](c3ccccc3)N1[C@@H]2c1ccc(OCCO)cc1 | 0.374 | -2.96 (inactive) | 0.329 (inactive) | 0.0776 (inactive) | 1.2 (inactive) | 0.855 | 0.0446 | 0.481 | 0.0642 | 2.05 | -0.999 (inactive) | 0.197 | 3.71 (inactive) | 2.15 (inactive) | -0.681 (inactive) | 1.05 (inactive) | 0.0766 | 1.54 (inactive) | 1.17 (inactive) | 1.59
6 | COc1cc2c(cc1OC)CN(C(=O)[C@H]1[C@@H]3C(=O)O[C@@H](c4ccccc4)[C@@H](c4ccccc4)N3[C@@H](c3ccccc3OCCO)[C@]13C(=O)Nc1ccc(C#CC4(O)CCCCCC4)cc13)CC2 | 1.01 | -3.68 (inactive) | -1.5 (inactive) | -0.231 (inactive) | 1.57 (inactive) | 0.899 | 0.0119 | 0.808 | 1.12 | 1.33 | 2.29 (inactive) | 0.0686 | 3.02 (inactive) | 2.11 (inactive) | 3.25 (inactive) | 1.89 (inactive) | 0.389 | 1.07 (inactive) | 1.65 (inactive) | 1.43
7 | COC(=O)[C@@]1(Cc2ccccc2)[C@H]2c3cc(C(=O)N4CCCC4)n(CCN4CNCC4=O)c3C[C@H]2CN1C(=O)c1ccccc1 | -0.042 | -0.119 (inactive) | 0.351 (inactive) | -0.182 (inactive) | -0.768 (inactive) | 2.04 | 0.202 | -0.0625 | 1.02 | -0.535 | -1.1 (inactive) | 0.0176 | -0.469 (inactive) | -1.05 (inactive) | 0.423 (inactive) | -1.63 (inactive) | 0.212 | 0.122 (inactive) | 1.61 (inactive) | 0.595
8 | COc1cc(CO)cc(I)c1O[C@H]1C=C(C(=O)NCCO)C[C@@H](N(CC2CCCCC2)C(=O)c2cc3ccccc3oc2=O)[C@@H]1O | 0.159 | -0.0365 (inactive) | -0.143 (inactive) | 1.13 (inactive) | -1.27 (inactive) | 0.745 | -0.0332 | 0.0653 | 0.0077 | 0.568 | 2.01 (inactive) | -0.0969 | 2.5 (inactive) | 0.718 (inactive) | 1.18 (inactive) | 0.207 (inactive) | -0.0608 | -0.289 (inactive) | 1.3 (inactive) | 0.647
